# FUS suppressor: suppressors of FUS proteinopathy in yeast | S. cerevisiae FUS-expressing, growth rescue, OD600, 24 h | Potency, µM (top dose mostly 76.6 µM), most hits filed as activators | 0.24% of 390,000 active | AID 1347120;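 further: plate controls were DMSO vehicle for no effect and reference control for full effect; nearly all actives have a fitted effect of over 55% in size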
#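 S. cerevisiae expressing FUS from galactose induction served as the toxicity model. Growth after 24hr at 30C, read as absorbance at 600 nm, indicates suppression of toxicity; compounds dosed at several concentrations.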
# uPA surface inh: cell surface uPA generation inhibition; cell surface uPA generation assay, qHTS; 0.31% of 330,000 active; Potency, µM (doses to about 38.3 µM), for the others: at the top dose activity change, negative = inhibition, actives largely listed as inhibitors; active means well fitted inhibition curve with a large enough effect; inconclusive means small, poorly fitted or top-dose-only effect; inactive means no such curve, though single readings can be large or run the other way; tested in mouse RAW 264.7 cells; further: on the % scale 0 is the no-effect control and ±100 the full control effect; nearly all actives have a fitted effect of over 55% in size
# TDP-43 yeast inh: rescues yeast growth from TDP-43 toxicity | AID 652104 | TDP-43 expressing yeast growth rescue, BacTiter-Glo, 24 h | 1.8% of 410,000 active | Potency, µM (top dose mostly 46.1 µM), inactives show at the highest dose growth rescue (activation), actives largely listed as activators; further: % of control where 0% means no effect; nearly all actives have a fitted effect of over 50% in size
#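 Galactose-induced TDP-43 yeast, OD600=0.02, compound pinned; 24 hr, 30 deg C; BacTiter-Glo luminescence for growth. Inhibitors of TDP-43 toxicity read as activators.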
# aSyn yeast inh: rescues yeast growth from alpha-synuclein toxicity; Yeast expressing alpha-synuclein, growth rescue, BacTiter-Glo, 24 h; Potency, µM (series often up to 46.1 µM), without a hit: top-dose growth rescue (activation), usual class: activators; 0.14% of 370,000 active; AID 652106; further: % of control where 0% means no effect; nearly all actives have a fitted effect of over 65% in size
#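 Rescue of yeast growth: cells expressing toxic alpha-synuclein, induced in galactose at OD600 0.02, incubated with compound 24 h at 30 C. ATP luminescence quantified growth; inhibitors of toxicity appear as activators.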
# Abeta yeast res: restores growth of yeast expressing A-beta42 peptide; 0.063% of 410,000 active; yeast expressing A-beta42, growth rescue, OD600, 48 h; response scale: 0% DMSO, 100% iron-clioquinol control; Potency, µM (highest dose often 46.1 µM), actives largely listed as activators; further: nearly all actives have a fitted effect of over 55% in size
#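 Yeast A-beta toxicity model in growth medium with pinned compounds, 48 h at 30 C; growth read as absorbance at 600 nm. Normalized to FeCl3/clioquinol equimolar mix (positive) and DMSO (negative).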
# BCR signal inh: inhibitors of chronic active B-cell receptor signaling | ABC-DLBCL IkBa-CBG/CBR reporter, luminescence ratio, 4 h | Potency, µM (doses to about 46.1 µM), for inactives: top-dose activity change, negative = inhibition, hits mostly inhibitors | 0.05% of 340,000 active; active means well fitted inhibition curve with a large enough effect in the signal ratio, with a control signal flat, not every such curve was filed as active; inconclusive means small, poorly fitted or top-dose-only effect, or effect the other way, or a change in a side signal; the % refers to the signal ratio;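 further: plate controls were basal doxycycline-induced cells for no effect and cells given 10 µM MG132 for full effect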
#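 Doxycycline induced both beetle luciferases in TMD8 lymphoma cells; IKK-driven degradation limits the IkappaBalpha-fused green signal, while red luminescence normalises for cell number and nonspecific effects. Compounds tested up to 46 uM, 4 hrs.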
# * marks the source's active call; other numbers are inactive results; i = inactive; u = inconclusive; x = not tested or not shown. The list is not random: actives were taken first. Their share in the collection is about 2.3%. Unless noted, the call rests on the fitted dose curve; in most records, active means well fitted curve in the direction sought with a large enough effect; inconclusive means small, poorly fitted or top-dose-only effect, or another doubt; inactive means no such curve, though single readings can be large; an effect the other way counts as inactive or inconclusive. Potency means the concentration at half of the fitted maximal effect.
SMILES,FUS suppressor,uPA surface inh,TDP-43 yeast inh,aSyn yeast inh,Abeta yeast res,BCR signal inh
CC1C/C(=C/c2ccccn2)C(=O)/C(=C/c2ccccn2)C1 (stereo unspecified),i,-4%,-93%,-65%,i,u
CCOC(=O)c1c(N)n(CCOC(=O)c2cccs2)c2nc3ccccc3nc12,i,8%,-7%,1%,i,u
C=C1CCN(c2ccc(C(=O)O)cc2[N+](=O)[O-])CC1,i,-7%,u,-31%,i,x
CCc1ccccc1NC(=O)c1sc2nc(C)cc(C)c2c1N,i,-9%,18µM*,0%,i,-1%
COc1ccc(OC(=O)c2c(C)nn(-c3ccccc3)c2C)cc1,i,7%,22µM*,-20%,i,u
CC(=O)n1cc([C@H]2C=C(C(=O)N3CCOCC3)O[C@@H](OCCCCO)C2)c2ccccc21,i,1%,15%,0%,i,x
COC(=O)c1cn(CC(=O)N2CCCCC2C)c2ccccc12 (stereo unspecified),i,7%,3%,1%,u,0%
C=C(Cl)COc1cc(C)cc2oc(=O)cc(CC)c12,i,4%,0%,0%,i,16%
Cc1c2ccncc2cc2c1[nH]c1ccccc12,i,-3%,-1%,10µM*,i,x
COc1cccc(C(=O)N/N=C/C(Br)=C/c2ccccc2)c1,i,-7%,20µM*,12%,i,u
O=C(NCc1cccs1)c1cccnc1Cl,i,-2%,4%,1%,i,-3%
CC(C)C(=O)Nc1ccc(N2CCN(C(=O)c3cccs3)CC2)cc1,i,7%,5%,-6%,i,u
NC(=S)N/N=C\c1c2ccccc2cc2ccccc12,i,-7%,20µM*,u,u,u
O=C(Nc1ccc2c(c1)OCO2)N1CCN(c2cccc(C(F)(F)F)c2)CC1,i,4%,10µM*,-9%,i,-3%
COc1ccc(CNC(=O)c2cc(-c3cccs3)on2)cc1,i,x,5.6µM*,-4%,i,u
C[C@H]([C@@H](N)C(=O)N[C@@H](C(=O)O)[C@@H]1O[C@H](n2ccc(=O)[nH]c2=O)[C@@H](O)[C@H]1O)[C@@H](O)c1ccc(O)cn1,i,-3%,4.5µM*,0%,u,6%
O=C(c1ccccc1)c1ccc(C(=O)N2CCN(c3ccccc3Cl)CC2)cc1,u,19%,11µM*,1%,i,0%
Cc1ccc(S(=O)(=O)N2[C@@H](c3ccc(F)cc3)C(C(=O)O)=CC[C@H]2c2ccc3c(c2)OCO3)cc1,i,1%,18µM*,-14%,i,4%
Cc1ccc(-c2nc(CS(=O)CC(=O)N3CCN(c4cccc(Cl)c4)CC3)c(C)o2)cc1 (stereo unspecified),u,x,32µM*,x,i,x
Cc1nc2cc(NC(=O)N3CCCCC3)ccc2n1C,i,12%,-9%,-14%,i,u
Cc1ccc(C)c(Sc2ccc(NC(=O)CCN3C(=O)NC4(CCCC4)C3=O)cc2)c1,u,u,12%,1%,i,u
c1coc(-c2cc3nc(NCc4ccc5c(c4)OCO5)ccn3n2)c1,i,x,18µM*,6%,i,x
COC(=O)C1=C(C)N(Cc2ccccc2)C(=S)N[C@H]1c1ccc(Br)cc1,u,-14%,16µM*,4%,i,u
CCCCNc1c(-c2ccc(OC)c(SC3CCCCC3)c2)nc2cnccn12,32µM*,-7%,-23%,-44%,i,u
CCOC(=O)C1CCCN(C2CC(=O)N(c3ccc(N4C(=O)CC(N5CCCC(C(=O)OCC)C5)C4=O)cc3)C2=O)C1 (stereo unspecified),i,-9%,8%,6%,i,1%
SMILES,FUS suppressor,uPA surface inh,TDP-43 yeast inh,aSyn yeast inh,Abeta yeast res,BCR signal inh
CC(=O)N(c1ccc(Cl)cc1)c1cn(C(C)=O)c2ccccc12,i,-1%,20µM*,12%,i,-3%
CCOC(=O)c1c(C=O)c(C)n(Cc2ccc(Cl)cc2)c1C,i,-1%,35µM*,9%,i,u
CN(C)c1ccc(C(=O)c2ccccc2)cc1,i,-5%,13µM*,-10%,i,u
COC(=O)C1=C(C(C)=O)C(c2ccc(C(=O)OC)cc2)n2nnnc2N1 (stereo unspecified),i,0%,-6%,0%,i,6%
Cc1ccc(OCC(=O)NS(=O)(=O)c2ccc(Cl)cc2)cc1,x,-3%,10%,-1%,i,4%
COc1ccc(C2CC(=O)c3cnc(NC(=O)c4ccccc4OC)nc3C2)c(OC)c1 (stereo unspecified),i,-5%,18µM*,14%,i,u
NNC(=S)Nc1ccc(Cl)cc1,i,1%,6%,-20%,u,u
CCOc1cc(NC(=O)CCl)c(OCC)cc1NC(=O)CCl,i,-15%,9%,-6%,i,14µM*
Cn1c(=O)c2[nH]c(=O)cnc2n(C)c1=S,i,-2%,15%,-2%,i,-4%
COc1ccc(-c2nc3c4ccccc4ccn3c2Cc2ccsc2)cc1OC,u,x,u,-7%,i,x
CC(C/C=N/NC(=O)COc1cc(Cl)ccc1Cl)c1ccccc1 (stereo unspecified),i,0%,-12%,-7%,i,0%
COC(=O)c1cc(OC)c(OC)cc1NC(=S)Nc1cccc(C(C)=O)c1,i,2%,-6%,-7%,i,u
CCn1cc(C(=O)OCC(=O)c2cc(C)n(-c3ccc(OC(F)F)cc3)c2C)c(=O)c2ccc(C)nc21,x,4%,13µM*,0%,i,-5%
COC(=O)c1cccc(NC(=O)c2ccc(OC)c(Cl)c2)c1,i,-9%,11µM*,2%,i,u
CC(C)n1c(C(F)(F)F)nc2cc(C(=O)N3CCC(O)CC3)ccc21,i,3%,-16%,-1%,i,-10%
Cc1cccc(NC(=O)c2cc([N+](=O)[O-])ccc2Cl)c1O,i,-3%,22µM*,-3%,i,-18%
O=C(COC(=O)[C@@H]1CCCN1S(=O)(=O)c1ccccc1F)Nc1ccc(OC(F)F)cc1,i,-1%,-9%,4%,i,u
N#CC(=Cc1ccc(O)c(O)c1)C(=O)NCc1ccccc1,x,x,x,1%,x,x
CCc1cc(C(=O)NNC(=S)NC(C)c2ccccc2)cs1 (stereo unspecified),i,x,2%,-5%,i,u
Cc1ccc([N+](=O)[O-])cc1-c1[nH]c(-c2ccc(O)c(O)c2)nc1-c1ccccc1,20µM*,x,17%,0%,i,-14%
Cc1noc(C(=O)Nc2cccnc2)c1Cl,i,-7%,1%,11%,i,22%
CCCOc1ccc(C(=O)C(CN2CCCC2)c2ccccc2)cc1 (stereo unspecified),i,-21%,6%,8%,i,u

# Screening results deposited in PubChem by National Center for Advancing Translational Sciences (NCATS).
